# Reference: PMC8384837, “Expanding the binding specificity for RNA recognition by a PUF domain”
# Where a chain is given by its changes, count along the chain named.
# What was measured:
# Experiment in all cases: yeast three-hybrid, YBZ-1, SC-Leu-His + 0.5 mM 3-AT, 4 days
# Settings in all cases: tags: N-Gal4 AD-HA kept; label: inside an RPR1-promoter hybrid RNA with tandem MS2 sites; ssRNA
# PUM1 PUF domain R2-AFW = PUM1 PUF domain R2-AFW (Homo sapiens, UniProt Q14671 828-1176, N899A;Y900F;Q903W)
# How it was run: (§1)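 A centromeric plasmid in strain YBZ-1 co-expressed Pumilio-1 PUF domain libraries, randomized at the three base-contacting residues of each repeat, with matching RNA elements; the strain carries a LexA–MS2 coat fusion and a HIS3 reporter. After four days on SC-Leu (input) or SC-Leu-His + 0.5 mM 3-AT (selection), the repeat regions were PCR-amplified and Illumina-sequenced. The interaction score is the log change in variant frequency from input to selection, using log2 and a pseudocount of 1 where absent.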
# PUM1 PUF domain R3-DAK = PUM1 PUF domain R3-DAK (Homo sapiens, UniProt Q14671 828-1176, C935D;R936A;Q939K)
# How it was run: as §1
# PUM1 PUF domain R6-CHC = molecular target: T1, PUM1 PUF domain R6-CHC (Homo sapiens, UniProt Q14671 828-1176, N1043C;Y1044H;Q1047C)
# T1 sequence: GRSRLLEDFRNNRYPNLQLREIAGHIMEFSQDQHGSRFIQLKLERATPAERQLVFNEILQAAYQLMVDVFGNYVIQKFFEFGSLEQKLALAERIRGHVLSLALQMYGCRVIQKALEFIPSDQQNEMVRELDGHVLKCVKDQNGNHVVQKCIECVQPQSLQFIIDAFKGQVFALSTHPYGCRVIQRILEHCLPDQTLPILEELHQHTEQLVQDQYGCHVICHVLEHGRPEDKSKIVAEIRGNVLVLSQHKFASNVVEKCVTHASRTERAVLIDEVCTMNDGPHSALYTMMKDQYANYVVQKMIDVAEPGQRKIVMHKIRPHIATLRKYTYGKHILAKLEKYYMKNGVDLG
# How it was run: as §1
# PUM1 PUF domain R8-KWA = PUM1 PUF domain R8-KWA (Homo sapiens, UniProt Q14671 828-1176, N1122K;Y1123W;Q1126A)
# How it was run: as §1
# PUM1 PUF domain R5-QLR = PUM1 PUF domain R5-QLR (Homo sapiens, UniProt Q14671 828-1176, C1007Q;R1008L;Q1011R)
# How it was run: as §1
# PUM1 PUF domain R1-RAS = PUM1 PUF domain R1-RAS (Homo sapiens, UniProt Q14671 828-1176, S863R;R864A;Q867S)
# PUM1 PUF domain R1-RAS, sequence (Q14671 828-1176 S863R/R864A/Q867S): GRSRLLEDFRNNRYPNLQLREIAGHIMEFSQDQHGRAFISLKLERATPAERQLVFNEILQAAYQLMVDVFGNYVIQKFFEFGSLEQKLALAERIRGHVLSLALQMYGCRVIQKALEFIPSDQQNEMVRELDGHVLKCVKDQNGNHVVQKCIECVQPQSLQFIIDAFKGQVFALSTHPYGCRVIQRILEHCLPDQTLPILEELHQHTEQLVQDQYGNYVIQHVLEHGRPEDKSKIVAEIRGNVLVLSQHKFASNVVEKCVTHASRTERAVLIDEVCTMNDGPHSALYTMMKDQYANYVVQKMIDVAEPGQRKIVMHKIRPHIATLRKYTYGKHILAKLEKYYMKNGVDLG
# How it was run: as §1
# PUM1 PUF domain R6-CYI = molecular target: T2, PUM1 PUF domain R6-CYI (Homo sapiens, UniProt Q14671 828-1176, N1043C;Q1047I)
# T2 sequence: T1 sequence with H217Y, C220I
# How it was run: as §1
sequence,measurement,setting,value
GGCUAGAACUAGUGGAUCCCCCGGCGCCCGGCGGCUCGAGCCCGGGUAAGUGUAAAGAGUCUGCAUGCCGCCGGGCGCCAUGCCUGCAGGUCGACUCUAGAAAACAUG,binding signal,PUM1 PUF domain R2-AFW,1.14 log2 enrichment (interaction score)
GGCUAGAACUAGUGGAUCCCCCGGCGCCCGGCGGCUCGAGCCCGGGUAAGUGUAAUUAGUCUGCAUGCCGCCGGGCGCCAUGCCUGCAGGUCGACUCUAGAAAACAUG,binding signal,PUM1 PUF domain R3-DAK,3.6 log2 enrichment (interaction score)
GGCUAGAACUAGUGGAUCCCCCGGCGCCCGGCGGCUCGAGCCCGGGUAAGUGUAAAUAGUCUGCAUGCCGCCGGGCGCCAUGCCUGCAGGUCGACUCUAGAAAACAUG,binding signal,PUM1 PUF domain R6-CHC,3.57 log2 enrichment (interaction score)
same,binding signal,PUM1 PUF domain R8-KWA,2.67 log2 enrichment (interaction score)
GGCUAGAACUAGUGGAUCCCCCGGCGCCCGGCGGCUCGAGCCCGGGUAAGUGUCAAUAGUCUGCAUGCCGCCGGGCGCCAUGCCUGCAGGUCGACUCUAGAAAACAUG,binding signal,PUM1 PUF domain R5-QLR,6.43 log2 enrichment (interaction score)
GGCUAGAACUAGUGGAUCCCCCGGCGCCCGGCGGCUCGAGCCCGGGUAAGUGUAAAAAGUCUGCAUGCCGCCGGGCGCCAUGCCUGCAGGUCGACUCUAGAAAACAUG,binding signal,PUM1 PUF domain R2-AFW,4.3 log2 enrichment (interaction score)
GGCUAGAACUAGUGGAUCCCCCGGCGCCCGGCGGCUCGAGCCCGGGUAAGUGUAAAUGGUCUGCAUGCCGCCGGGCGCCAUGCCUGCAGGUCGACUCUAGAAAACAUG,binding signal,PUM1 PUF domain R1-RAS,1.5 log2 enrichment (interaction score)
GGCUAGAACUAGUGGAUCCCCCGGCGCCCGGCGGCUCGAGCCCGGGUAAGCGUAAAUAGUCUGCAUGCCGCCGGGCGCCAUGCCUGCAGGUCGACUCUAGAAAACAUG,binding signal,PUM1 PUF domain R8-KWA,3.8 log2 enrichment (interaction score)
GGCUAGAACUAGUGGAUCCCCCGGCGCCCGGCGGCUCGAGCCCGGGUAAGUGAAAAUAGUCUGCAUGCCGCCGGGCGCCAUGCCUGCAGGUCGACUCUAGAAAACAUG,binding signal,PUM1 PUF domain R6-CYI,5.81 log2 enrichment (interaction score)
